58 molecules from PubChem BioAssay AID588850 (Sanford-Burnham Center for Chemical Genomics, 2011) can be followed below.

Each structure is given as a SMILES string. Where “and” joins values, the source holds several entries; their conditions need not be identical. Equal entries are not always repeated. Hit rate of the full screen: of about 360,000 compounds, about 3,100 (0.86%) were called active. This is one part of a sample in which actives are shown more often than they occur. Values without a mark were called inactive.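 The calls were made as follows: active = at least 50% inhibition at 5 µM, scaled per plate between neutral and stimulator controls; inactive = the rest.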

As a reminder, the inhibition is the change of the read-out against control, counted positive when it falls.

The nature of this assay: inhibitors of PAF-induced NF-kB signaling, primary screen, cell-based, GFP fluorescence, uHTS (AID 588850).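 Also: PAF is a Pseudomonas aeruginosa culture filtrate used as stimulus; plate controls were PAF-stimulated DMSO wells for no effect and unstimulated DMSO wells for full effect.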 The settings on record: KKLEB NF-kB-GFP reporter, GFP fluorescence overnight, at 5 µM, hits give high values.
On to `Cc1ccc(C2=CSC3=NS(=O)(=O)CCN23)cc1C`, for which the inhibition was 6.1%.

Consider `COc1ccc(NC(=S)SC)cc1OC`, for which the inhibition was 59.7% (active).

For `O=S(=O)(c1ccc(-c2ccno2)s1)N1CCCCC1`, the inhibition is 7.2%. Regarding `Brc1ccc2ncnc(NCc3cccnc3)c2c1`, the inhibition was 57% (active).

`Cc1nc2sccn2c(=O)c1S(=O)(=O)NCCc1ccccc1`: the inhibition is -12.2%. For `O=C(NCCCN1CCN(c2ccccc2F)CC1)C1CCC(=O)N1C1CCCCC1` (stereo not drawn), the inhibition is -1.2%. Turning to `C=CC(=O)Nc1ccc(Nc2ccnc(Nc3ccc(N4CCN(C)CC4)cc3)n2)cc1`, the inhibition is 55.6% (active). Consider `Cc1ccc(CCC(=O)Nc2ncc(Cc3cc(Cl)ccc3Cl)s2)o1`, for which the inhibition was 64% (active). Turning to `O=C(CCl)Nc1ccc(Sc2ccc(NC(=O)CCl)cc2)cc1`, the inhibition is 93.7% (active).

`Cc1ccc(NC(=O)CSc2nnc(CNC(=O)c3ccccc3F)o2)cc1`: the inhibition was -6.4%. Regarding `Cc1oc2c(c1C(=O)N1CCOCC1)C(=O)c1ccccc1C2=O`, the inhibition is 72.2% (active). On to `CC1(C(=O)NS(=O)(=O)c2ccccc2)CCN1C(=O)c1ccccc1` (stereo not drawn), for which the inhibition is -17.7%. Under `OC[C@@H]1CN(Cc2ccc(Cl)cc2)C[C@H](n2cnc3c(NCc4ccncc4)ncnc32)O1` stands -7.1%; under `C=CCn1c(C2CC(=O)N(c3ccc(C)cc3)C2)nc2ccccc21` (stereo not drawn), -16.5%.

For `CC1(C)CCSC(/C=C/c2ccccc2)=N1`, the inhibition is 55.9% (active). For the molecule `Cc1cc(C)n(CC(C)NCc2c(C(=O)N3CCOCC3)nc3c(C)cccn23)n1` (stereo not drawn), the inhibition was -0.6%. Under `COc1ccc(-c2cc3nc(NCCOc4ccccc4)ccn3n2)cc1` stands 20.8%. Turning to `CCNC(=O)C1CCCN(C(=O)c2cc(F)ccc2C)CC1` (stereo not drawn), the inhibition is -17.2%. As for `Cc1ccnc(NS(=O)(=O)c2ccc(NC(=O)c3ccc(S(=O)(=O)N(C)C)cc3)cc2)n1`, the inhibition is 2.1%.

Turning to `COc1ccc(/C=C(\C#N)C(=O)NCCCn2ccnc2)cc1`, the inhibition was 10.2%. For the molecule `Cc1ccc(/C=N/NC(=O)COc2ccccc2-c2ccccc2)cc1`, the inhibition is 51.1% (active). Regarding `Cc1cc(Br)ccc1NC(=O)CN(C)C(=O)CN1C(=O)NC2(CCCC2)C1=O`, the inhibition is -8.9%. For the molecule `CC(C)Cn1cnc2c1c(=O)n(CC(O)c1ccccc1)c(=O)n2CC(C)C` (stereo not drawn), the inhibition was 9%.

Take `CN(CC(=O)O)S(=O)(=O)c1ccc2oc3ccccc3c2c1`: the inhibition is -19.3%. `COCOCCn1cc(CN2CCS(=O)(=O)N(Cc3ccc(-c4cccc(N(C)C)c4)cc3)C(CC(C)C)C2=O)nn1` (stereo not drawn): the inhibition was 6.3%.

`COCCCN(C(=O)Cn1ncc2c(=O)oc3ccc(C)cc3c21)C(C)c1ccncc1` (stereo not drawn): the inhibition is 1.3%. Under `CCOP(=O)(OCC)C(Cc1ccccc1)N=C(c1ccccc1)c1ccccc1` (stereo not drawn) stands 2.4%. Next, `Cc1nnc(NC(=O)Nc2ccc(Cl)c(Cl)c2)s1`: 83.2% (active); `CCOC(=O)/C(=C\c1ccc([N+](=O)[O-])cc1)C(=O)c1cc(C(C)=O)c(Nc2ccccc2)s1`: 18.8%. For `CCOc1ccc(C(C)=O)cc1CSc1nnc(-c2ccncc2)n1CCOC`, the inhibition is -0.6%.

For the molecule `Cc1cc(C(=O)CCC(=O)NNC(=O)c2ccccc2O)c(C)s1`, the inhibition was -22%. For `C#C[C@]1(O)CC[C@H]2[C@@H]3CCC4=CC(=O)CC[C@@H]4[C@H]3CC[C@@]21CC`, the inhibition is 3.1% and 6.1%. `CC(C)Cc1nn2c(=O)cc(O)nc2s1`: the inhibition was -9.2%. As to `CC(C(=O)N1CCOCC1)N1c2cccc3cccc(c23)S1(=O)=O` (stereo not drawn), the inhibition was 4.3%. As to `CC(=O)Nc1c2c(nn1-c1cccc(C)c1)CSC2`, the inhibition is 3.9%.

Regarding `Cc1onc(NC(=O)c2ccc([N+](=O)[O-])o2)c1Br`, the inhibition is 27.3%. As for `CC(=O)Nc1ccc(S(=O)(=O)NCC2CCC(C(=O)NCCc3ccccc3)CC2)cc1` (stereo not drawn), the inhibition was 8.9%.

For the molecule `CCOC(=O)c1c(C)oc2cc(Sc3ccccc3)c(O)c(O)c12`, the inhibition was 6.5%. Under `O=C(Nc1ccc(S(=O)(=O)N2CCCCCC2)cc1)c1c(F)cccc1F` stands -20.3%; under `NS(=O)(=O)c1ccc(N=Cc2ccc(Br)s2)cc1`, 2.4%. Next, `Cc1cc(=O)c2ccc(NC(=O)c3ccccc3)cc2[nH]1`: 3.1%.

As for `c1nnc2c3c4c(sc3ncn12)CCC4`, the inhibition was 59% (active).

As for `CN(C)CCN1CCN(c2cc(-c3cccc(Cl)c3)nc3ccnn23)CC1`, the inhibition is 7.8%. On to `c1ccc(CNc2ncnc3[nH]ncc23)cc1`, for which the inhibition is 0.6%.

Consider `N#CC1(Nc2ccc(-c3ccc(Cl)cc3)cc2)CCCC1`, for which the inhibition was -34.4%. Under `CCc1nc2c(OCCc3cccc(OC)c3)cccn2c1N(C)C(=O)c1ccc(C)cc1` stands 5.8%; under `Cc1ccc(S(=O)(=O)N/N=C(\c2ccccc2)C2CC2)cc1`, 14.8%; under `Cc1cccc(NC(=O)c2ccc([N+](=O)[O-])o2)c1`, 59.4% (active). In the case of `O=C(Nc1ccc2oc(-c3ccccc3F)nc2c1)c1ccco1`, the inhibition is -15%. For `CC(CN1CCCCC1)OC(=O)c1ccccc1Cl` (stereo not drawn), the inhibition is -7.9%. Under `CC1CCCC(NC(=O)COC(=O)c2ccccc2C(=O)N(C)C2CCCCC2)C1C` (stereo not drawn) stands 17.7%. Take `O=C1Nc2ccccc2/C1=C/c1ccnc2ccccc12`: the inhibition is 50.5% (active). For the molecule `CC(Oc1ccc2c(-c3ccccc3)cc(=O)oc2c1)C(=O)NC(Cc1c[nH]c2ccccc12)C(=O)O` (stereo not drawn), the inhibition is -11.2%. For `O=C(c1ccc(Cl)c([N+](=O)[O-])c1)N1CCN(c2ccccc2)CC1`, the inhibition is -1.9%.

As for `CN(CC(=O)NCC(c1ccccc1)N1CCCC1)S(=O)(=O)c1ccc(Cl)cc1` (stereo not drawn), the inhibition is -5.7%. Next, `O=c1c2c(ncn1Cc1ccccc1)nc1n2CCC1`: 1.3%; `O=C(CN1CCOCC1)N1CCCc2c1c(=O)oc1ccc(OCc3ccccc3)cc21`: -14.3%.

In the case of `CC(=O)N1CCN(CC(=O)Nc2ccc(SC(F)F)cc2)CC1`, the inhibition is 5.2%.
